# Data published in the supplement of paper PMC10646978.
# ± gives the standard deviation.
# What was measured:
# Details in all cases: modulator concentration 10 µM
# [1] = tested on: RAW-Dual (murine macrophage reporter line); assay: NF-kB reporter (SEAP) activity fold change vs agonist alone; higher = enhanced NF-kB activity
# Procedure, shortened: (§1)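 RAW-Dual murine macrophage reporter cells were plated at 50 000 per well in 384-well plates, pin-transferred compound to 10 μM final, and pre-incubated for 1 hour at 37 °C before a PRR agonist was added and the cells incubated overnight. NF-κB activity was read from supernatant SEAP with QUANTI-Blue at 620 nm absorbance, and IRF activity from Lucia luciferase with QUANTI-Luc by luminescence. Each signal was expressed as fold change by dividing by the mean agonist-only control on the same plate. Two replicate plates were averaged, with errors obtained by propagation.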
# [2] = tested on: RAW-Dual (murine macrophage reporter line); assay: IRF reporter (Lucia luciferase) activity fold change vs agonist alone; higher = enhanced IRF activity
# Procedure, shortened: as §1
# [3] = tested on: RAW-Dual (murine macrophage reporter line); assay: viability score (confluency relative to resting cells, overnight) (fraction); higher = more viable, active = viable (0.7 or more)
# Procedure, shortened: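 A compound met the cutoff when both of two confluency masks exceeded 70% of resting cells. Those masks were made with IncuCyte software from IncuCyte images of RAW-Dual macrophages treated overnight at 10 μM final. This is the basis of the viability score, which is confluency relative to resting cells.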
# [4] = agonist: CpG ODN 1826 0.5 ug/mL
SMILES,"NF-kB reporter [1, 4]",NF-kB reporter ([1]; agonist: LPS 0.1 ug/mL),NF-kB reporter ([1]; agonist: MPLA […]),IRF reporter ([2]; agonist: 3'3'-cGAMP 10 ug/mL),IRF reporter ([2]; agonist: LPS 0.1 ug/mL),IRF reporter ([2]; agonist: MPLA […]),viability score [3]
CC(Cc1ccc(O)c(O)c1)C(C)Cc1ccc(O)c(O)c1 (centres undefined),1.16 ± 0.31,0.645 ± 0.057,1.31 ± 0.094,0.0338 ± 0.0028,0.509 ± 0.062,0.544 ± 0.055,0.618 (inactive)
COC(=O)C1=C(C)NC(=O)CC1c1cc([N+](=O)[O-])ccc1Cl (centres undefined),0.933 ± 0.055,0.986 ± 0.11,0.955 ± 0.058,0.966 ± 0.032,1.16 ± 0.099,0.994 ± 0.24,0.988 (active)
CCOc1cccc2sc(=NC(=O)c3ccc(S(=O)(=O)N4CCOCC4)cc3)n(C)c12,0.991 ± 0.31,1.14 ± 0.16,0.989 ± 0.13,0.97 ± 0.025,1.06 ± 0.14,1.27 ± 0.15,0.995 (active)
Cc1ccc(OCC(=O)NN=Cc2cc(Br)cc(Br)c2O)c([N+](=O)[O-])c1,0.928 ± 0.071,0.908 ± 0.11,1.08 ± 0.17,1.01 ± 0.073,1.33 ± 0.26,1.47 ± 0.33,1.02 (active)
COc1ccc(Br)cc1C(=O)Nc1cc(C(F)(F)F)cc(C(F)(F)F)c1,1.2 ± 0.11,0.99 ± 0.096,1.01 ± 0.044,0.982 ± 0.036,0.991 ± 0.07,1.05 ± 0.14,0.999 (active)
Cc1ccc(C(=O)NC2CCN(c3ccc4nncn4n3)C2)c(C)c1 (centres undefined),0.957 ± 0.13,1.02 ± 0.081,1.15 ± 0.15,1.03 ± 0.066,0.995 ± 0.18,0.935 ± 0.42,1 (active)
O=C(NCCOc1cccc2ccccc12)Nc1cc(F)c(F)cc1Cl,0.945 ± 0.11,1.06 ± 0.14,0.854 ± 0.053,0.886 ± 0.027,1.14 ± 0.17,0.878 ± 0.24,1.01 (active)
CCOCCn1c(C2CCN(CCc3ccc(C(C)(C)C(=O)O)cc3)CC2)nc2ccccc21,1.29 ± 0.34,0.976 ± 0.065,1 ± 0.098,0.925 ± 0.034,1.08 ± 0.13,1.04 ± 0.13,0.521 (inactive)
Cc1nnc(NC(=O)CSc2nc3ccccc3[nH]2)s1,1.11 ± 0.094,1.01 ± 0.073,0.954 ± 0.078,1.14 ± 0.22,1.01 ± 0.13,1.05 ± 0.2,0.995 (active)
CC(C)N(C)CCOC(=O)C(C)(c1ccccc1)c1ccccc1,0.583 ± 0.047,1.03 ± 0.068,0.957 ± 0.11,0.902 ± 0.069,1.09 ± 0.12,0.965 ± 0.17,0.322 (inactive)
CC(C)(C)c1ccc(-c2nc(-c3cccc([N+](=O)[O-])c3)no2)cc1,1.06 ± 0.1,0.972 ± 0.091,0.964 ± 0.025,1.02 ± 0.071,1.01 ± 0.098,1.05 ± 0.17,0.995 (active)
Cc1ccc(O)c(C2=NOC(O)(C(F)(F)F)C2)c1 (centres undefined),1.05 ± 0.065,0.955 ± 0.074,0.919 ± 0.054,0.975 ± 0.037,1.43 ± 0.24,1.04 ± 0.093,0.339 (inactive)
Cc1nc2n(c(=O)c1CCN1CCC(c3noc4cc(F)ccc34)CC1)CCCC2O (centres undefined),1.11 ± 0.27,1.14 ± 0.071,0.997 ± 0.11,0.902 ± 0.038,1.26 ± 0.14,1.14 ± 0.11,1 (active)
N#Cc1c(N=Cc2ccc(Cl)cc2)sc2c1CCCC2,0.912 ± 0.16,1.01 ± 0.21,0.89 ± 0.068,0.915 ± 0.031,1.17 ± 0.21,1.21 ± 0.12,1 (active)
NNC(=O)c1ccncc1,1.51 ± 0.21,1.33 ± 0.21,1.31 ± 0.14,0.91 ± 0.028,1.42 ± 0.12,1.11 ± 0.14,0.999 (active)
N=C(N)Nc1nc(CSCCC(=N)NS(N)(=O)=O)cs1,1.09 ± 0.1,0.992 ± 0.059,1.06 ± 0.039,0.967 ± 0.064,0.898 ± 0.036,1.02 ± 0.088,0.995 (active)
Cc1ccc(C(=O)c2cc(O)c(O)c([N+](=O)[O-])c2)cc1,0.889 ± 0.078,1.09 ± 0.056,1.07 ± 0.049,0.871 ± 0.048,0.917 ± 0.081,0.946 ± 0.075,0.995 (active)
Cl.NCc1ccc(S(N)(=O)=O)cc1,0.998 ± 0.097,0.965 ± 0.047,0.998 ± 0.078,0.964 ± 0.058,0.962 ± 0.038,0.928 ± 0.13,1 (active)
CCCCN(CCCC)S(=O)(=O)c1ccc(N2CCCC2=O)c([N+](=O)[O-])c1,1.02 ± 0.12,1.07 ± 0.071,1 ± 0.062,0.975 ± 0.15,1.1 ± 0.13,1.13 ± 0.27,1 (active)
[O-][n+]1cccc(CO)c1,1.58 ± 0.067,1.96 ± 0.16,3.03 ± 0.16,1.14 ± 0.054,1 ± 0.19,1.4 ± 0.42,0.987 (active)
COc1cccc2c1C(=O)c1c(O)c3c(c(O)c1C2=O)C[C@@](O)(C(C)=O)C[C@@H]3O[C@H]1C[C@H](N)[C@H](O)[C@H](C)O1.Cl,0.115 ± 0.0076,0.0574 ± 0.0063,0.0998 ± 0.0052,0.0163 ± 0.004,0.0195 ± 0.0046,0.0153 ± 0.0037,0.0601 (inactive)
O=C1C(=Cc2ccncc2)CCC1=Cc1ccncc1,1.03 ± 0.082,0.928 ± 0.08,0.971 ± 0.12,0.993 ± 0.045,1.21 ± 0.17,1.28 ± 0.27,1.01 (active)
CCOc1ccccc1NC(=O)N1CCCC1CS(=O)(=O)c1ccccc1 (centres undefined),1.01 ± 0.062,1.15 ± 0.093,0.954 ± 0.046,1.09 ± 0.057,1.3 ± 0.087,1.14 ± 0.16,0.989 (active)
COc1ccccc1-c1cc(-c2ccccc2)nc(SCC(N)=O)c1C#N,1.06 ± 0.17,0.918 ± 0.12,0.928 ± 0.073,0.596 ± 0.02,1.2 ± 0.18,1.41 ± 0.2,1 (active)
CC(C=CC1=C(C)CCCC1(C)C)=CC=CC(C)=CC(=O)O,1.29 ± 0.11,0.943 ± 0.078,1.01 ± 0.1,0.568 ± 0.031,1.1 ± 0.14,0.904 ± 0.19,0.986 (active)
O=C(c1ccc(OC(F)(F)F)cc1)N1CCC(Oc2cccnn2)CC1,1.04 ± 0.094,1.25 ± 0.1,0.926 ± 0.049,1.03 ± 0.073,1.08 ± 0.065,1.15 ± 0.087,1.01 (active)
NC(Cc1cc(I)c(Oc2cc(I)c(O)c(I)c2)c(I)c1)C(=O)O (centres undefined),0.948 ± 0.23,0.984 ± 0.098,0.94 ± 0.073,0.901 ± 0.036,1.18 ± 0.2,1.12 ± 0.14,1 (active)
